# Where a name gives a salt, the structure may show the parent alone.
# Test system: Klebsiella aerogenes DSM 30053
# Test: fold change of Cadaverine concentration vs plate DMSO controls (fold change (ratio)); higher = more amine produced, active = hit call of the paper (significant change in both replicates, either direction)
# Details: incubation time: 27 h, anaerobic, 37 °C
# Summary of the method: (§1)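 Each value is the fold change relative to DMSO-only wells on the same plate. Four gut bacterial strains were grown anaerobically in mGAM at 37 °C for 27 h in 80 µL wells, starting at OD 0.1 before a 1:1 dilution, with compounds at 20 µM final (sweeteners 50 µM). Whole cultures were extracted with cold acetonitrile/methanol containing 0.1% formic acid, centrifuged, and amines were quantified by LC–triple-quadrupole MS (dynamic MRM) against external calibration curves with within-batch drift correction. Values are means of 2 biological replicates.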
row,Structure (SMILES),fold change of Cadaverine concentration
1,CCCc1nc2c(C)cc(-c3nc4ccccc4n3C)cc2n1Cc1ccc(-c2ccccc2C(=O)O)cc1 [Telmisartan] (20 µM),0.996 (inactive)
2,CNC(C)CCC=C(C)C (centres undefined) [Isometheptene mucate] (20 µM),1.02 (inactive)
3,O=C1CCC(N2C(=O)c3ccccc3C2=O)C(=O)N1 (centres undefined) [Thalidomide] (20 µM),1 (inactive)
4,CCN(CC)C(=O)N1CCN(C)CC1 [Diethylcarbamazine citrate] (20 µM),1 (inactive)
5,CCCCCCCN(CC)CCCC(O)c1ccc(NS(C)(=O)=O)cc1 (centres undefined) [Ibutilide fumarate] (20 µM),1.01 (inactive)
6,CCN(CCCCOC(=O)c1ccc(OC)c(OC)c1)C(C)Cc1ccc(OC)cc1 (centres undefined) [Mebeverine hydrochloride] (20 µM),1.02 (inactive)
7,N=C(N=C(N)N)N1CCOCC1 [Moroxidine hydrochloride] (20 µM),1.09 (inactive)
8,O=c1[nH]c(=O)n([C@H]2C[C@H](O)[C@@H](CO)O2)cc1I [Idoxuridine] (20 µM),1 (inactive)
9,Cc1cc(C2CCCCC2)n(O)c(=O)c1 [Ciclopirox ethanolamine] (20 µM),1 (inactive)
10,CC[N+](C)(C)Cc1ccccc1Br [Bretylium tosylate] (20 µM),1.02 (inactive)

# Test system: Ruminococcus gnavus DSM 108212
# Test: fold change of 2-Phenylethylamine concentration vs plate DMSO controls (fold change (ratio)); higher = more amine produced, active = hit call of the paper (significant change in both replicates, either direction)
# Details: incubation time: 27 h, anaerobic, 37 °C
# Summary of the method: as §1
row,Structure (SMILES),fold change of 2-Phenylethylamine concentration
1,CC1CC(OC(=O)C(O)c2ccccc2)CC(C)(C)C1 (centres undefined) [Cyclandelate] (20 µM),1.03 (inactive)
2,COc1ccc(C(=O)CC(=O)c2ccc(C(C)(C)C)cc2)cc1 [Avobenzone] (20 µM),1.08 (inactive)
3,Cc1nc2ccccc2n1Cc1ccc(Cl)cc1 [Chlormidazole] (20 µM),0.854 (inactive)
4,Cn1nnnc1SCC1=C(C(=O)O)N2C(=O)[C@@H](NC(=O)[C@H](O)c3ccccc3)[C@H]2SC1 [Cefamandole sodium salt] (20 µM),0.118 (active)
5,CCN1CCC[C@H]1CNC(=O)c1c(O)c(Cl)cc(Cl)c1OC [Raclopride] (20 µM),0.991 (inactive)
6,O=c1oc2ccccc2c(O)c1Cc1c(O)c2ccccc2oc1=O [Dicumarol] (20 µM),1.02 (inactive)
7,S=C([S-])NCCNC(=S)[S-].S=C([S-])NCCNC(=S)[S-].[Mn+2].[Zn+2] (20 µM),1.21 (inactive)
8,CC(NCCC(c1ccccc1)c1ccccc1)c1ccccc1 (centres undefined) [Fendiline hydrochloride] (20 µM),0.98 (inactive)
9,Nc1ccc(S(=O)(=O)Nc2nccs2)cc1 [Sulfathiazole] (20 µM),1.03 (inactive)
10,CC(=O)/N=c1/sc(S(N)(=O)=O)nn1C [Methazolamide] (20 µM),1.12 (inactive)
11,Oc1ccccc1O [Catechol] (20 µM),0.971 (inactive)
12,COc1cc(C(=O)NS(=O)(=O)c2ccccc2C)ccc1Cc1cn(C)c2ccc(NC(=O)OC3CCCC3)cc12 [Zafirlukast] (20 µM),0.814 (inactive)
13,COc1nc(N)nc2c1ncn2[C@@H]1O[C@H](CO)[C@@H](O)[C@@H]1O [Nelarabine] (20 µM),1.03 (inactive)
14,O=C(NCc1ncc(C(F)(F)F)cc1Cl)c1c(Cl)cccc1Cl (20 µM),0.956 (inactive)
15,CCc1oc2ccccc2c1C(=O)c1cc(Br)c(O)c(Br)c1 [Benzbromarone] (20 µM),0.763 (active)
16,Nc1nc(=O)[nH]cc1F [Flucytosine] (20 µM),1.01 (inactive)
17,CC[N+](CC)(CC)CCOc1cccc(OCC[N+](CC)(CC)CC)c1OCC[N+](CC)(CC)CC [Gallamine triethiodide] (20 µM),1.06 (inactive)
18,COc1cc(C)nc(-n2nc(C)cc2OC)n1 [Epirizole] (20 µM),1.02 (inactive)
19,COc1ccccc1O [Guaiacol] (20 µM),1.06 (inactive)
20,COc1cccc2c1C(=O)c1c(O)c3c(c(O)c1C2=O)C[C@@](O)(C(=O)CO)C[C@@H]3O[C@H]1C[C@H](N)[C@@H](O)[C@H](C)O1 [Epirubicin hydrochloride] (20 µM),0.934 (inactive)

row,Structure (SMILES),fold change of 2-Phenylethylamine concentration
1,Cc1onc(-c2ccccc2)c1C(=O)N[C@@H]1C(=O)N2[C@@H]1SC(C)(C)[C@@H]2C(=O)O [Oxacillin sodium] (20 µM),0.0469 (active)
2,CCCOc1cc(N)ccc1C(=O)OCCN(CC)CC [Propoxycaine hydrochloride] (20 µM),1.09 (inactive)
3,OC[C@H]1O[C@H](O[C@H]2O[C@H](CO)[C@@H](O)[C@H](O)[C@H]2O)[C@H](O)[C@@H](O)[C@@H]1O [Trehalose] (50 µM),1.15 (inactive)
4,CN1[C@@H]2CC[C@H]1C[C@@H](OC(c1ccccc1)c1ccccc1)C2 [Benztropine mesylate] (20 µM),1 (inactive)
5,C[C@H](CCC(=O)O)[C@H]1CC[C@H]2[C@@H]3CC[C@@H]4C[C@H](O)CC[C@]4(C)[C@H]3CC[C@]12C [Lithocholic acid] (20 µM),1.09 (inactive)
6,CN(C)CCC=C1c2ccccc2COc2ccccc21 [Doxepin hydrochloride] (20 µM),0.921 (inactive)
7,NC[C@H]1O[C@H](O[C@H]2[C@H](O)[C@@H](O[C@H]3O[C@H](CO)[C@@H](O)[C@H](N)[C@H]3O)[C@H](N)C[C@@H]2N)[C@H](N)C[C@@H]1O [Tobramycin] (20 µM),0.941 (inactive)
8,CC(=O)Oc1cccc2c1C(=O)c1c(OC(C)=O)cc(C(=O)O)cc1C2=O [Diacerein] (20 µM),0.916 (inactive)
9,CCCCc1ncc(/C=C(\Cc2cccs2)C(=O)O)n1Cc1ccc(C(=O)O)cc1 [Eprosartan mesylate] (20 µM),1.02 (inactive)
10,CCCc1nc2c(C)cc(-c3nc4ccccc4n3C)cc2n1Cc1ccc(-c2ccccc2C(=O)O)cc1 [Telmisartan] (20 µM),1.01 (inactive)
11,CNC(C)CCC=C(C)C (centres undefined) [Isometheptene mucate] (20 µM),0.954 (inactive)
12,O=C1CCC(N2C(=O)c3ccccc3C2=O)C(=O)N1 (centres undefined) [Thalidomide] (20 µM),0.981 (inactive)
13,CCN(CC)C(=O)N1CCN(C)CC1 [Diethylcarbamazine citrate] (20 µM),0.905 (inactive)
14,CCCCCCCN(CC)CCCC(O)c1ccc(NS(C)(=O)=O)cc1 (centres undefined) [Ibutilide fumarate] (20 µM),0.903 (inactive)
15,CCN(CCCCOC(=O)c1ccc(OC)c(OC)c1)C(C)Cc1ccc(OC)cc1 (centres undefined) [Mebeverine hydrochloride] (20 µM),1.01 (inactive)
16,N=C(N=C(N)N)N1CCOCC1 [Moroxidine hydrochloride] (20 µM),1.34 (active)
17,O=c1[nH]c(=O)n([C@H]2C[C@H](O)[C@@H](CO)O2)cc1I [Idoxuridine] (20 µM),1.08 (inactive)
18,Cc1cc(C2CCCCC2)n(O)c(=O)c1 [Ciclopirox ethanolamine] (20 µM),0.976 (inactive)
19,CC[N+](C)(C)Cc1ccccc1Br [Bretylium tosylate] (20 µM),1.05 (inactive)
